Each structure is given as a SMILES string. Records with an inconclusive call do not appear. Calls of active or inactive are those of the source. How the source made its calls, unless noted: active means hit-call score of the fitted dose curve at least 0.9, where 1 is the maximum; inconclusive means response in the unintended direction; inactive means score below 0.9.

The target of experiment [1] is human AMP-activated Protein Kinase, alpha 1 (AMPKa1), PRKAA1 (gene 5562) (UniProt Q13131). The experiment is described as follows: NVS_ENZ_hAMPKa1: NovaScreen (NVS) Enzymatic Assay for human AMP-activated Protein Kinase, alpha 1 (AMPKa1) (AID 2283130). The procedure, abridged: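 Recombinant human AMPKα1 activity was measured cell-free by fluorescent substrate conversion with electrophoretic mobility-shift separation, 1 h after dosing. Duplicate single-point screening was at 25 uM; actives (≥30% inhibition) were retested in concentration-response up to 50 uM.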

Experiment [2] deals with human Acetylcholinesterase (AChE), ACHE (gene 43) (UniProt P22303). The experiment is described as follows: NVS_ENZ_hAChE: NovaScreen (NVS) Enzymatic Assay for human Acetylcholinesterase (AChE) (AID 2283129). The method in brief:
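Cell-free colorimetric enzyme-activity assay; compounds read 0.33 hour after dosing, loss of signal vs DMSO baseline. Primary screen in duplicate at 25 uM single concentration, with active compounds retested in concentration series.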

The target in experiment [3] is human Aurora Kinase A - serine/threonine-protein Kinase 6 (AurA), AURKA (gene 6790) (UniProt O14965). The experiment in a line: NVS_ENZ_hAurA: NovaScreen (NVS) Enzymatic Assay for human Aurora Kinase A - serine/threonine-protein Kinase 6 (AurA) (AID 2283142). The procedure, abridged:
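Cell-free enzymatic assay with human Aurora A, 1 hour after dosing. Fluorescent substrate turnover detected after electrophoretic mobility shift separation of substrate and product. Screened at 25 uM, actives retested in concentration-response up to 50 uM.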

Experiment [4] deals with human Ephrin type-A Receptor 2 (EphA2), EPHA2 (gene 1969) (UniProt P29317). The experiment is described as follows: NVS_ENZ_hEphA2: NovaScreen (NVS) Enzymatic Assay for human Ephrin type-A Receptor 2 (EphA2) (AID 2283155). The method in brief: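 Cell-free recombinant EphA2 kinase with specific substrate, 1 h, fluorescence with electrophoretic mobility-shift separation of substrate and product. Primary screen at 25 uM in duplicate; hits retested in singleton concentration-response up to 50 uM, referenced to DMSO.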

The target in experiment [5] is human Ephrin type-B Receptor 2 (EphB2), EPHB2 (gene 2048) (UniProt P29323). The experiment is described as follows: NVS_ENZ_hEphB2: NovaScreen (NVS) Enzymatic Assay for human Ephrin type-B Receptor 2 (EphB2) (AID 2283156). The procedure, abridged:
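Recombinant kinase with fluorescent substrate, product separated by electrophoretic mobility shift, read 1 h after dosing. Duplicate 25 uM screen, then singleton concentration-response to 50 uM max; loss of signal versus DMSO.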

The target of experiment [6] is human Fibroblast Growth Factor Receptor 1 (FGFR1), FGFR1 (gene 2260) (UniProt P11362). The experiment is described as follows: NVS_ENZ_hFGFR1: NovaScreen (NVS) Enzymatic Assay for human Fibroblast Growth Factor Receptor 1 (FGFR1) (AID 2283159). The method in brief:
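Cell-free recombinant kinase with fluorescent substrate, product separated by electrophoretic mobility shift; read 1 hour after dosing, loss of signal relative to DMSO. Initial screen in duplicate at 25 uM, actives followed in concentration series.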

The target of experiment [7] is human Mitogen-Activated Protein Kinase 1 (MAPK 1), MAPK1 (gene 5594) (UniProt P28482). The experiment is described as follows: NVS_ENZ_hMAPK1: NovaScreen (NVS) Enzymatic Assay for human Mitogen-Activated Protein Kinase 1 (MAPK 1) (AID 2283175). The method in brief: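 Cell-free recombinant human MAPK1 enzymatic assay, fluorescence/electrophoretic mobility shift read at 1 h; loss of signal vs DMSO. Primary screen in duplicate at 25 uM; actives (e.g. ≥30% inhibition) run as concentration-response up to 50 uM.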

Experiment [8] addresses human p21 Activated Kinase 4 (PAK4), PAK4 (gene 10298) (UniProt O96013). The experiment is described as follows: NVS_ENZ_hPAK4: NovaScreen (NVS) Enzymatic Assay for human p21 Activated Kinase 4 (PAK4) (AID 2283189). The method in brief: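 Cell-free recombinant human PAK4 activity assay; fluorescent substrate and product separated by electrophoretic mobility shift, read 1 h after dosing. Initially tested in duplicate at 25 uM, relative to DMSO baseline.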

Experiment [9] addresses human Matrix Metalloproteinase-1 (MMP1), MMP1 (gene 4312) (UniProt P03956). The experiment is described as follows: NVS_ENZ_hMMP1: NovaScreen (NVS) Enzymatic Assay for human Matrix Metalloproteinase-1 (MMP1) (AID 2283181). The method in brief: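 Human MMP1 enzyme activity measured by fluorescence 1 h after dosing, cell-free, with a specific substrate. Screened in duplicate at 25 uM; hits (e.g. 30% inhibition) run in concentration-response up to 50 uM; loss of signal versus DMSO.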

For experiment [10], the system named is rat Monoamine Oxidase, MAO-A, Central (MAOAC), gene 29253. The experiment is described as follows: NVS_ENZ_rMAOAC: NovaScreen (NVS) Enzymatic Assay for rat Monoamine Oxidase, MAO-A, Central (MAOAC) (AID 2283243).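 Further: potency refers to inhibition seen as signal drop below DMSO baseline.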 The procedure, abridged:
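Steps: rat brain protein extract dosed with test chemical (25 uM, duplicate, primary); incubated 1.5 h; radiolabelled product separated from substrate and counted. Signal loss versus DMSO scored as inhibition.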

For experiment [11], the target named is Norway rat Vesicular Monoamine Transporter (VMAT2), neurotransmitter transporter, Slc18a2 (gene 25549) (UniProt Q01827). The experiment is described as follows: NVS_TR_rVMAT2: NovaScreen (NVS) Transporter Assay for Norway rat Vesicular Monoamine Transporter (VMAT2), neurotransmitter transporter (AID 2283376).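 Further: actives lower the bound radioligand signal below the DMSO level.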 The method in brief: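 Tissue: rat forebrain extract. Format: competitive radioligand binding, cell-free. Timepoint: 1 h. Readout: filter radiodetection/scintillation. Screen: 25 uM in duplicate, then concentration series for actives. Baseline: DMSO.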

The target in experiment [12] is human MET Proto-Oncogene, Receptor Tyrosine Kinase (MET), MET (gene 4233) (UniProt P08581). The experiment is described as follows: NVS_ENZ_hMet: NovaScreen (NVS) Enzymatic Assay for human MET Proto-Oncogene, Receptor Tyrosine Kinase (MET) (AID 2283180). The method in brief: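 Cell-free MET kinase assay using recombinant protein and fluorescent substrate, with mobility-shift separation; read 1 h after dosing. Primary duplicate at 25 uM; actives in singleton concentration-response to 50 uM maximum. Signal loss versus DMSO.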

For experiment [13], the target named is human Tyrosine Protein Kinase Receptor Tie-2 (Tie2), TEK (gene 7010) (UniProt Q02763). The experiment in a line: NVS_ENZ_hTie2: NovaScreen (NVS) Enzymatic Assay for human Tyrosine Protein Kinase Receptor Tie-2 (Tie2) (AID 2283225). The procedure, abridged: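 Recombinant human Tie2 kinase activity was read cell-free by fluorescence with electrophoretic mobility shift, 1 hour after dosing. The screen used 25 uM in duplicate, then concentration-response up to 50 uM. Signal loss was scored against DMSO.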

Experiment [14] concerns the target rat Monoamine Oxidase, MAO-B, Central (MAOBC), Maob (gene 25750) (UniProt P19643). The experiment in a line: NVS_ENZ_rMAOBC: NovaScreen (NVS) Enzymatic Assay for rat Monoamine Oxidase, MAO-B, Central (MAOBC) (AID 2283238). The method in brief:
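Compounds were first tested in duplicate at 25 uM against MAO-B from rat brain tissue; those passing the inhibition threshold were retested in concentration series up to 50 uM. Radiodetection by scintillation counting at 1.17 h, analysed against DMSO baseline.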

Experiment [15] can be described thus: ATG_M_32_XSP2: Attagene TRANS-FACTORIAL Multi-Species (XSP2) HepG2 Assay for M19 Transcription Factor (Internal Marker) (AID 2283826). The method in brief: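 Read-out: fluorescent reporter mRNA fragments resolved by capillary electrophoresis after RT-PCR, gain-of-signal versus DMSO baseline. Cells were human HepG2 carrying transfected multi-reporter units, exposed 24 h. Medium contained 3 nM 6-alpha-fluorotestosterone plus 1.5 nM norgestrel.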

Experiment [16] can be described thus: CCTE_Harrill_HTTr_Apoptosis_PRF_DMEM_12hr: (Pilot) CCTE's 12-hour Apoptosis Assessment for the High-Throughput Transcriptomics (HTTr) Platform, in MCF-7 cells cultured in phenol red-free DMEM + 10% charcoal-stripped fetal bovine serum, Harrill Lab (AID 2283985; active means hit-call score of the fitted dose curve at least 0.9, where 1 is the maximum; inactive means score below 0.9). The procedure, abridged:
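MCF-7 cells in phenol red-free DMEM with 10% charcoal-stripped FBS, eight-point dilution series, 12 h exposure. Caspase-3/7 activation imaged by high content imaging with CellEvent Green reagent; bidirectional fit vs DMSO.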

The target of experiment [17] is human Caspase 2 (CASP2), CASP2 (gene 835) (UniProt P42575). The experiment is described as follows: NVS_ENZ_hCASP2: NovaScreen (NVS) Enzymatic Assay for human Caspase 2 (CASP2) (AID 2283135). The method in brief: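 E. coli-expressed enzyme in a cell-free protease assay, fluorescence read 1 h after dosing. Compounds at 25 uM in duplicate, with concentration-response up to 50 uM for hits; loss of signal against DMSO baseline.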

Experiment [18] addresses human Protein Tyrosine Phosphatase Receptor Type C (PTPRC), PTPRC (gene 5788) (UniProt P08575). The experiment in a line: NVS_ENZ_hPTPRC: NovaScreen (NVS) Enzymatic Assay for human Protein Tyrosine Phosphatase Receptor Type C (PTPRC) (AID 2283212). The method in brief:
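Yeast-extracted human PTPRC used in a cell-free colorimetric enzyme activity read-out, 1 h after dosing. Primary screen in duplicate at 25 uM; actives rerun in concentration-response up to 50 uM, DMSO as baseline.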

human AMP-activated Protein Kinase, alpha 1 (AMPKa1), PRKAA1 (gene 5562), sequence (Q13131 whole entry, looked up): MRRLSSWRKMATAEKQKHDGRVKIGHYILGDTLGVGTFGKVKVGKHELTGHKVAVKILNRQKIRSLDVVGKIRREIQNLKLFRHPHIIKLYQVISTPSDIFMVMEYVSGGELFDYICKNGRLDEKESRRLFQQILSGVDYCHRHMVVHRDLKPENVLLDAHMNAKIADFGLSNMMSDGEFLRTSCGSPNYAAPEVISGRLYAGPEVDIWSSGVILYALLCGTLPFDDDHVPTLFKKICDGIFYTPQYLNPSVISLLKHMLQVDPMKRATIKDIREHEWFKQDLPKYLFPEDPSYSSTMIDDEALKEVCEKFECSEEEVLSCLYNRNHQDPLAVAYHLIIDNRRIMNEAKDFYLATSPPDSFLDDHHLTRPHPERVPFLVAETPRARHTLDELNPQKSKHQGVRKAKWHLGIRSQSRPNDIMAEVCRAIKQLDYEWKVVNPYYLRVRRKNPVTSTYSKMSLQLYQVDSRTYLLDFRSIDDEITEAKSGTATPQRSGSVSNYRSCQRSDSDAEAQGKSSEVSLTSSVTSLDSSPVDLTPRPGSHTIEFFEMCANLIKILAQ
human Ephrin type-A Receptor 2 (EphA2), EPHA2 (gene 1969), sequence (P29317 whole entry, looked up): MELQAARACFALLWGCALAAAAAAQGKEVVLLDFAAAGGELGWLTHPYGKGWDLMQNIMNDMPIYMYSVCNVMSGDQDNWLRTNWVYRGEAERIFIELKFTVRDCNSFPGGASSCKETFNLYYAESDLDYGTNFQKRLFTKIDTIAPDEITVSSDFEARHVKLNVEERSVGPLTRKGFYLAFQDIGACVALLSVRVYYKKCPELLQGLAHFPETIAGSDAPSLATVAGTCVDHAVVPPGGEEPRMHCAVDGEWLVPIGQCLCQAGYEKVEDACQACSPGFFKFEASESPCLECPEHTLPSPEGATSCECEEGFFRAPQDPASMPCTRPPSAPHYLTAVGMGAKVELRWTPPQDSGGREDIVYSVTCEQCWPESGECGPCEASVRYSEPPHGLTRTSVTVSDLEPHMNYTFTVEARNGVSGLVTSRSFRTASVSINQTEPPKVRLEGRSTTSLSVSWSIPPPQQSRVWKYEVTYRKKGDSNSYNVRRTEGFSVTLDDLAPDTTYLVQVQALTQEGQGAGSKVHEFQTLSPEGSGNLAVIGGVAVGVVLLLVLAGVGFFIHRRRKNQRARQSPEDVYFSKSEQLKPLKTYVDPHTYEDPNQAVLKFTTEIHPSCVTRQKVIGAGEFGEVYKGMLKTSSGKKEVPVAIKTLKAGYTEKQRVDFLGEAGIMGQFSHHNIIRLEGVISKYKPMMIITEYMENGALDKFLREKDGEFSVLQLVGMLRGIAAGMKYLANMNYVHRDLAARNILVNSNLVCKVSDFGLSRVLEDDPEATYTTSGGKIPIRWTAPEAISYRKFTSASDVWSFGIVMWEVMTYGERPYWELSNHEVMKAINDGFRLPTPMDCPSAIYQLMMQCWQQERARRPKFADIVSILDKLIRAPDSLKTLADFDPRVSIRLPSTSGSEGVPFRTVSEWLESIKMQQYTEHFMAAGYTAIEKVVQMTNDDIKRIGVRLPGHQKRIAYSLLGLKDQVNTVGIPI
human Acetylcholinesterase (AChE), ACHE (gene 43), sequence (P22303 whole entry, looked up): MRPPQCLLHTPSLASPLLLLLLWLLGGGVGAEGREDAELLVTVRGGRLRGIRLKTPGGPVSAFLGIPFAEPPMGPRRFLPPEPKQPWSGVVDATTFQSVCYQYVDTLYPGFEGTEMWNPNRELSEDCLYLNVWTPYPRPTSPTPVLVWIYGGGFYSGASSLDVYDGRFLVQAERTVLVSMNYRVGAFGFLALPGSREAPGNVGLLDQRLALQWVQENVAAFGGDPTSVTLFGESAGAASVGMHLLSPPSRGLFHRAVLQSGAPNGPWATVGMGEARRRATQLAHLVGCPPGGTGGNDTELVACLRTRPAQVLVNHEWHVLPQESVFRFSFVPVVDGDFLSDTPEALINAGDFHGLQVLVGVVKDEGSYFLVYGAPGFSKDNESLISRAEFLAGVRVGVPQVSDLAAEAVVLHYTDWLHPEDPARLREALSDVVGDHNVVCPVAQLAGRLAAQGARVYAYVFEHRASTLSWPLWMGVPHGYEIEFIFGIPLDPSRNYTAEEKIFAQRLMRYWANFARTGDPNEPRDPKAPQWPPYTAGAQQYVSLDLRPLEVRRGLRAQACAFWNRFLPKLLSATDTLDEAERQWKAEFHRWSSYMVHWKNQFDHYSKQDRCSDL
human Fibroblast Growth Factor Receptor 1 (FGFR1), FGFR1 (gene 2260), sequence (P11362 whole entry, looked up): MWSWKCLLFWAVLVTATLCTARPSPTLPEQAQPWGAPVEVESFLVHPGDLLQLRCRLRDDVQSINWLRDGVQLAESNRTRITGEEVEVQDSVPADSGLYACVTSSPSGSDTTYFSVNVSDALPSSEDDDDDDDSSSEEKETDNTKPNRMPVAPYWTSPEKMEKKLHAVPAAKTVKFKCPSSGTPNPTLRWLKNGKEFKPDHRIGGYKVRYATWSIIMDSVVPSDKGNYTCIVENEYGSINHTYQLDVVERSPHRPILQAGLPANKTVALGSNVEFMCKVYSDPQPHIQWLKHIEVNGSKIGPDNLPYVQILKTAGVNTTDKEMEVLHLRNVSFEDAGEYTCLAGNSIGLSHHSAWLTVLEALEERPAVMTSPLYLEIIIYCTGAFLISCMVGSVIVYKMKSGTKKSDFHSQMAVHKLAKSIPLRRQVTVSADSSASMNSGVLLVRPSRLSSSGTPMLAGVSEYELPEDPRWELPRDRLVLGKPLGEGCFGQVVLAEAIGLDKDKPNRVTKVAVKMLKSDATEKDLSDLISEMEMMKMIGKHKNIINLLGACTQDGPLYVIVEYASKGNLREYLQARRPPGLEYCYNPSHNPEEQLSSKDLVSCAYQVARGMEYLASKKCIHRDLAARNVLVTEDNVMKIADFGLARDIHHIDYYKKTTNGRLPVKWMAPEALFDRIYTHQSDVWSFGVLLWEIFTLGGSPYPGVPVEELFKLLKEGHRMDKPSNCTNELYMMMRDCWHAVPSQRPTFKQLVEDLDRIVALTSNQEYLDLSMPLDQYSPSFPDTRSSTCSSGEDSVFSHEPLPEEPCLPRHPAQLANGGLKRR
human Aurora Kinase A - serine/threonine-protein Kinase 6 (AurA), AURKA (gene 6790), sequence (O14965 whole entry, looked up): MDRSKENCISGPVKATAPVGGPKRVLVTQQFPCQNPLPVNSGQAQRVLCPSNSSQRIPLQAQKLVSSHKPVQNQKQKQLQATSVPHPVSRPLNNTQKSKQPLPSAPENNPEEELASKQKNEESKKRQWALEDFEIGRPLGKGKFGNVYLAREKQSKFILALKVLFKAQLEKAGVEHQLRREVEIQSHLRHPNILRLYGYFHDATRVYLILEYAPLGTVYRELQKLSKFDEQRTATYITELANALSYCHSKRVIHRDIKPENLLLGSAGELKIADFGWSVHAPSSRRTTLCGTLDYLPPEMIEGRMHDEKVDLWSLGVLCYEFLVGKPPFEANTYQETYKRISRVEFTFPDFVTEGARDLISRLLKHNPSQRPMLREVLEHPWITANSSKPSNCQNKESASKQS
human p21 Activated Kinase 4 (PAK4), PAK4 (gene 10298), sequence (O96013 whole entry, looked up): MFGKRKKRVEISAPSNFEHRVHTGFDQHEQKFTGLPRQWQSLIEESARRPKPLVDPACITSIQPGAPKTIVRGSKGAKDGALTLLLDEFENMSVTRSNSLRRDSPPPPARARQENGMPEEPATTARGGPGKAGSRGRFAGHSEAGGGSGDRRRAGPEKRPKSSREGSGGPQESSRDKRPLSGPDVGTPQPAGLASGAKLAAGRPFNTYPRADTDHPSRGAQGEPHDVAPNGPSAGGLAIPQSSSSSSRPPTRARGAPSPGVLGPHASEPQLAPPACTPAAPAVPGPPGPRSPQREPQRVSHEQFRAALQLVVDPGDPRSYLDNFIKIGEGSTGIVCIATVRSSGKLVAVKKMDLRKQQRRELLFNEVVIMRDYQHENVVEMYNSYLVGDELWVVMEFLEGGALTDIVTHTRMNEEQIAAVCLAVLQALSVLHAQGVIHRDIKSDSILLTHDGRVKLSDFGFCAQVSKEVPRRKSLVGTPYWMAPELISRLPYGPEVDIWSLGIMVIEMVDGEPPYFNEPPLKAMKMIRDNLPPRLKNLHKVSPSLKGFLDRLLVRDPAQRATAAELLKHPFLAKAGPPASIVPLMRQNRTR
Norway rat Vesicular Monoamine Transporter (VMAT2), neurotransmitter transporter, Slc18a2 (gene 25549), sequence (Q01827 whole entry, looked up): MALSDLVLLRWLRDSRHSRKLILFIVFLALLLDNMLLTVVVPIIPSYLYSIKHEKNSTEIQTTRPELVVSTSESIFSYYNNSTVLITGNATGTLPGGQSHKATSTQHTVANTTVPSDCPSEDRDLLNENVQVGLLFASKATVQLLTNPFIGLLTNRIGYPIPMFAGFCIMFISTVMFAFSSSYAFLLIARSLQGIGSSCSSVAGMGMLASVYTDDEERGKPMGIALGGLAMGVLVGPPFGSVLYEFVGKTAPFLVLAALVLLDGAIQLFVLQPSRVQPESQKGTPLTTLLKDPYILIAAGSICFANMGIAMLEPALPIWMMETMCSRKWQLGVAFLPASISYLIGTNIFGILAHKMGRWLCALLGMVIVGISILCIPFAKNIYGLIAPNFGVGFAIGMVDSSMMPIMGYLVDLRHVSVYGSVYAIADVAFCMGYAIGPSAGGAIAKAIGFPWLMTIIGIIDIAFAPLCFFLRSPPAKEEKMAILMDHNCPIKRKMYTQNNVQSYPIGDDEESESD
human Matrix Metalloproteinase-1 (MMP1), MMP1 (gene 4312), sequence (P03956 whole entry, looked up): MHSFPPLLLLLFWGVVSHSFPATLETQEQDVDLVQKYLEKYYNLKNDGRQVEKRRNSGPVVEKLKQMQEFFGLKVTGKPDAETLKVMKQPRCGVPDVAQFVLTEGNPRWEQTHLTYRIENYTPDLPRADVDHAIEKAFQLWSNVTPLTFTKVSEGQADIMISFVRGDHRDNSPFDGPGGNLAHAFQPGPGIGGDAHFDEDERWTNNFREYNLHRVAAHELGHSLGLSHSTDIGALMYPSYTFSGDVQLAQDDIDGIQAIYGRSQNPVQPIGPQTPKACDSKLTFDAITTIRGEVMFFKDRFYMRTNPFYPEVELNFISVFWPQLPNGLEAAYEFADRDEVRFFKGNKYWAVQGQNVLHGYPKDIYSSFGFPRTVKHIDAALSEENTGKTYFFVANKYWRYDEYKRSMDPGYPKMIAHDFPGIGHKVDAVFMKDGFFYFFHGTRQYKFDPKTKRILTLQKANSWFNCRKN

With `O=C1O[C@H]([C@@H](O)CO)C(O)=C1O`, the outcome in experiment [1] was inactive.
As to `CN(C)C(=O)NC1(c2ccccc2)CCN(CCC[C@]2(c3ccc(Cl)c(Cl)c3)CCCN(C(=O)c3ccccc3)C2)CC1`, in experiment [2], the AC50 is 5.13 µM (active). The result in [1], in experiment [3], in experiment [4], in experiment [5], in experiment [6] and in experiment [7] was inactive. The call in experiment [8] was inactive.
Turning to `CCOC(=O)O[C@H](C)OC(=O)c1ccc2c(c1)cc(C(=O)NC1CCN(C(C)C)CC1)n2Cc1cc(-c2ccc(Cl)s2)on1`, the AC50 is 5.36 µM (active) in experiment [2], 23.6 µM (active) in [10] and 5.06 µM (active) in [11]. Besides, the molecule was called inactive in experiment [9].
Take `O=C(O)Cc1cc(I)c(Oc2cc(I)c(O)c(I)c2)c(I)c1`: the concentration at half-maximal activity (AC50) in experiment [2] was 2.92 µM (active); in experiment [3] it was 0.00511 µM (active); in experiment [12] it was 26.7 µM (active). Further, the molecule was classed as inactive in [4], in experiment [6], in experiment [8], in experiment [13], in [14] and in experiment [15]. Further, the result in experiment [16] was inactive.
With `O=C(NO)C1(NS(=O)(=O)c2ccc(Oc3ccc(F)cc3)cc2)CCOCC1`, the result in experiment [1], in experiment [17], in experiment [3], in [4], in experiment [6] and in experiment [12] was inactive. Moreover, the call in experiment [8], in experiment [18], in experiment [13] and in [11] was inactive. The concentration at half-maximal activity (AC50) in experiment [9] was 17.9 µM (active).

What is called AC50 is the midpoint of the concentration-response curve, whichever way the signal moves.

Source of the values: PubChem BioAssay (EPA / NIEHS).
